Compound activity: PubChem, National Center for Advancing Translational Sciences (NCATS)
Pf growth 96h: inhibits malaria parasite growth, 96 h; 320,000 compounds, 6.9% hits; Potency, µM (highest dose often 28.7 µM), without a hit: at the top dose activity change, negative = inhibition, most hits filed as inhibitors; P. falciparum luciferase reporter growth, 96 h; AID 504834; also: potency is read from the fitted curve at half-maximal effect; % is scaled to controls: 0 for no effect and ±100 for the full control effect
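Delayed-death screen, second-generation endpoint: infected erythrocytes, 2% hematocrit, 0.05% parasitemia final; 96 hours at 37 C, 5% CO2; luciferase detection reagent; luminescence decrease equals reduced growth.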
CHX counter: counter-screen for Shiga toxin inhibitors: cycloheximide protein synthesis inhibition; 300,000 compounds, 12% hits; max response, %; AID 2314; cell reporter, cycloheximide protein synthesis inhibition counterscreen; in the data active = max response mostly above about 13%, no sharp cut-off; inactive = mostly below about 14%; also: read at 38.3 µM for the half of the compounds with a filed dose; 0% is about no effect
Pf growth 48h: P. falciparum growth inhibition at 48 hours (one generation). P. falciparum luciferase growth in erythrocytes, 48 h. Potency, µM (doses to about 28.7 µM), without a hit: at the highest dose activity change, negative = inhibition, hits mostly inhibitors. 310,000 compounds, 5.9% hits; also: potency is read from the fitted curve at half-maximal effect; % is scaled to controls: 0 for no effect and ±100 for the full control effect
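Luciferase-expressing parasites in RBCs, 2% Hct / 0.1% parasitemia final; RPMI 1640 + 0.5% Albumax; 37 C, 5% CO2, one generation; luminescence read-out, lower signal = inhibition.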
AMA1-RON2 inh: inhibitors of Plasmodium falciparum AMA1-RON2 interaction; AlphaScreen AMA1-biotinylated RON2 peptide binding; Potency, µM (top dose mostly 58.2 µM), for inactives: at the highest dose activity change, negative = inhibition, hits mostly inhibitors; 360,000 compounds, 0.2% hits; AID 720542;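 also: potency is read from the fitted curve at half-maximal effect; 0% = vehicle wells and -100% = peptide control; nearly all actives have a fitted effect of over 45% in size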
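AMA1 (3D7) with his tag at 25 nM final met compounds first, then biotinylated RON2 peptide at 25 nM; detection used donor plus acceptor beads, 10 µg/mL apiece, read by AlphaScreen after 30 min at room temperature.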
HCV inh: HCV inhibition. Huh7.5.1 HCVcc-Cre infection, luciferase reporter, 44 h. Potency, µM (doses to about 41.8 µM), without a hit: at the top dose activity change, negative = inhibition, most hits filed as inhibitors. 340,000 compounds, 3.4% hits; also: potency is read from the fitted curve at half-maximal effect; % is scaled to controls: 0 for no effect and ±100 for the full control effect
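Cells (1,000/well) were plated 4 h before compound, then infected with HCVcc-Cre virus (~0.5 moi). After 44 h further culture, infection was read as luciferase luminescence following a 15 min substrate incubation at room temperature.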
Shiga inhibitor: inhibitors of Shiga toxin in Vero cells. Vero cells, Shiga toxin protein synthesis inhibition reporter. inhibition, % at 38.7 µM. 290,000 compounds, 9.2% hits; in the data active = inhibition mostly above about 28%, no sharp cut-off; inactive = mostly below about 43%; also: 0% is about no effect
An asterisk follows results filed as active; i = inactive; ? = inconclusive; nt = no result shown; [ ] = dose if it differs, or a comment. Only some compounds are listed: those with a hit (about 21% of all), similar ones and a draw of the others. Unless noted, calls follow the shape of the dose curve; as a rule, active = well fitted curve in the direction sought with a large enough effect; inconclusive = small, poorly fitted or top-dose-only effect, or another doubt; inactive = no such curve, though single readings can be large; an effect the other way counts as inactive or inconclusive.

SMILES	Pf growth 96h	CHX counter	Pf growth 48h	AMA1-RON2 inh	HCV inh	Shiga inhibitor
CC1(C(=O)Nc2ccc3c(c2)OCCO3)CCN1C(=O)c1ccco1 (stereo not drawn)	nt	nt	nt	-3.2%	nt	nt
COc1cc(C(=O)N2CCN(S(=O)(=O)c3ccc(C)cc3)CC2)ccc1OCC(=O)N1CCOCC1	nt	nt	nt	19.2%	0.2%	nt
Cc1cccc(OC(C)C(=O)Nc2nccs2)c1 (stereo not drawn)	4.5%	9.3	9.2%	-9.3%	11.4%	11.8
O=C(NC(Cc1ccccc1)C(=O)N1CCN(c2ccc(F)cc2)CC1)c1ccccc1 (stereo not drawn)	nt	nt	nt	-10.7%	nt	nt
CCOC(=S)SCC(=O)Nc1nc(C)c(C)s1	90.9%	24.2*	18.8%	29.6%	?	48.8*
CC(C)(C)c1nnc(NC(=O)COc2ccc3c(c2)OCO3)s1	?	nt	104.0%	-16.6%	10.3%	nt
Cc1ccc(SCC(=O)Nc2nnc(C(C)(C)C)s2)cc1	44.0%	-0.4	-14.7%	-6.1%	4.5%	nt
CC(C)c1cccc(OCCN2CCCC2)c1	10.4µM*	5.4	-26.3%	-9.1%	3.8%	-4.0
CC(=O)c1ccc(NC(=O)/C(=C\c2cccs2)NC(=O)c2ccco2)cc1	41.5%	-1.5	9.7%	-3.4%	11.1%	-1.2
CCCCC[C@@H]1C=C(C(=O)O)[C@H](c2ccc(F)cc2)N1S(=O)(=O)c1ccc(C)cc1	nt	nt	nt	-1.5%	36.2%	nt
C[C@@H]1CN([C@H](C)CO)C(=O)Cc2cc(NC(=O)Cn3cnnn3)ccc2O[C@@H]1CN(C)Cc1ccc(Cl)c(Cl)c1	nt	nt	nt	2.1%	27.3%	nt
Cc1cc(O)c(C(C)C)cc1N=Cc1ccc([N+](=O)[O-])cc1	nt	nt	nt	?	-26.6%	nt
COc1cccc(/C=N/Nc2nccnc2Cl)c1O	-2.9%	13.2*	?	-31.8%	2.51µM*	34.1
Cc1cc(C)c2c(CN3CCCCC3)cc(=O)oc2c1	4.4%	10.8*	17.3%	-1.6%	0.8%	6.6
Cc1nnsc1Sc1ccccc1C(=O)O	33.2%[5.75 µM]	-1.5	-39.2%[5.75 µM]	1.1%	8.5%	-14.9
N#Cc1c(C(F)(F)F)cc(-c2ccccc2)nc1SCC(=O)Nc1sc2c(c1C#N)CCC2	11.7µM*	-2.2	?	-15.4%	-5.1%	-9.3
COc1ccc(C(C)=O)cc1COC(=O)c1ccc(OCc2c(C)noc2C)cc1	8.28µM*	-1.3	?	7.7%	?	21.9
COc1ccc(NC(=O)c2cccs2)cc1O	140.3%	57.9*	173.7%	0.6%	15.9%	69.9*
O=C1C2CCC(C2)[C@@H]2CCCCN12 (stereo partly drawn)	nt	7.5	nt	nt	nt	i
CCc1ccc(CN2CCCC(CCC(=O)N3CCN(c4ccccn4)CC3)C2)o1 (stereo not drawn)	?	-1.0	-14.8%	1.7%	-21.6%	17.8
COc1ccccc1C1CC(c2ccc(NS(C)(=O)=O)cc2)=NN1S(=O)(=O)c1ccccc1 (stereo not drawn)	?	-17.4	?	-6.0%	-15.3%	-9.6
CCC(=O)Nc1ccc2c(c1)ncn2-c1ccc(OC)cc1	98.4%	45.5*	-11.3%	2.1%	-22.9%	66.0*
Cc1nnnn1/C(=C\c1ccccc1)C(=O)OCC(=O)Nc1cccc(S(=O)(=O)N(C)C)c1	8.2%	nt	14.8%	-1.7%	10µM*	nt
CCCCCCN(C(=O)CCCCCN1C(=O)NC(c2ccc(-c3ccccc3)cc2)C(C(=O)OCc2ccccc2)=C1C)C(C(=O)NCCCC)c1ccc(O)c(C(=O)OC)c1 (stereo not drawn)	2.08µM*	-0.9	2.08µM*	nt	nt	-1.0
COc1cc(OC)c(OC)cc1CCC(C)NCCC(c1ccccc1)c1ccccc1 (stereo not drawn)	2.08µM*	-3.5	4.15µM*	?	7.94µM*	-15.1
O=C(NCC(c1ccco1)N1CCCC1)c1ccc(Cl)c(S(=O)(=O)N2CCc3ccccc32)c1 (stereo not drawn)	?	nt	5.86µM*	19.8%[11.6 µM]	4.47µM*	nt
Cc1ccc(S(=O)(=O)N(C)C)cc1NC(=O)COC(=O)c1sc2cc(Cl)ccc2c1Cl	62.3%	-4.2	11.7%	6.5%	11.7%	-2.5
O=C(NCCc1ccccc1)C1COc2ccccc2O1 (stereo not drawn)	23.3%	8.3	-22.8%[0.00184 µM]	0.8%	-0.4%	29.4
